Screen size: about 5,500 compounds; about 2,000 (36%) were called active. Not shown: some 18% with an inconclusive outcome. No stated cut-off is given here; in the data, active means normalized growth mostly below about 0.91 (no sharp cut-off); inconclusive means no clear call, values can overlap the other calls; inactive means mostly above about 0.92. The list shows a part of the results.
Test: chemical genetic growth profiling, strain panel (AID 1159580);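 further: tested at 20 µM; growth read once vehicle control cultures reached saturation at 30 °C; 1 = growth at the plate median or of vehicle wells; lower values mean less growth of the strain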
Conditions: growth OD

Measured: normalized growth

CC(C)[C@]12O[C@H]1[C@@H]1O[C@@]13[C@@]1(C)CCC4=C(COC4=O)[C@@H]1C[C@@H]1O[C@@]13C2=O
inactive: S. cerevisiae deletion strains, locus YAL013W, strain DEP1, active compounds read low 1.01 | S. cerevisiae deletion strains, locus YBR021W, strain FUR4, active compounds read low 0.991 | S. cerevisiae deletion strains, locus YBR229C, strain ROT2, active compounds read low 1.01 | S. cerevisiae deletion strains, locus YCL029C, strain bik1, active compounds read low 0.998 | S. cerevisiae deletion strains, locus YDL035C, strain GPR1, active compounds read low 1.01 | S. cerevisiae deletion strains, locus YDL074C, strain BRE1, active compounds read low 1.03 | S. cerevisiae deletion strains, locus YDL101C, strain DUN1, active compounds read low 1.02 | S. cerevisiae deletion strains, locus YDL134C, strain PPH21, active compounds read low 1.01 | S. cerevisiae deletion strains, locus YDL185W, strain tfp1, active compounds read low 1 | S. cerevisiae deletion strains, locus YDL192W, strain arf1, active compounds read low 0.994 | S. cerevisiae deletion strains, locus YDR101C, strain arx1, active compounds read low 0.977 | S. cerevisiae deletion strains, locus YDR150W, strain NUM1, active compounds read low 1.02 | S. cerevisiae deletion strains, locus YDR162C, strain NBP2, active compounds read low 1.02 | S. cerevisiae deletion strains, locus YDR318W, strain mcm21, active compounds read low 0.979 | S. cerevisiae deletion strains, locus YDR388W, active compounds read low 0.996 | S. cerevisiae deletion strains, locus YDR502C, strain sam2, active compounds read low 1.01 | S. cerevisiae deletion strains, locus YEL061C, strain CIN8, active compounds read low 1.01 | S. cerevisiae deletion strains, locus YER110C, active compounds read low 0.987 | S. cerevisiae deletion strains, locus YER155C, strain BEM2, active compounds read low 1.02 | S. cerevisiae deletion strains, locus YER167W, strain BCK2, active compounds read low 1.01 | S. cerevisiae deletion strains, locus YGL078C, strain dbp3, active compounds read low 1.01 | S. cerevisiae deletion strains, locus YGL086W, strain mad1, active compounds read low 0.988 | S. cerevisiae deletion strains, locus YGL248W, strain PDE1, active compounds read low 1.01 | S. cerevisiae deletion strains, locus YGR078C, strain PAC10, active compounds read low 1.02 | S. cerevisiae deletion strains, locus YGR135W, strain pre9, active compounds read low 0.995 | S. cerevisiae deletion strains, locus YGR229C, strain SMI1, active compounds read low 1.01 | S. cerevisiae deletion strains, locus YGR252W, strain gcn5, active compounds read low 0.922 | S. cerevisiae deletion strains, locus YHR030C, strain SLT2, active compounds read low 1.01 | S. cerevisiae deletion strains, locus YHR079C, strain IRE1 (second series), active compounds read low 0.992 | S. cerevisiae deletion strains, locus YHR094C, strain hxt1, active compounds read low 0.991 | S. cerevisiae deletion strains, locus YHR129C, strain ARP1, active compounds read low 1.01 | S. cerevisiae deletion strains, locus YHR200W, strain rpn10, active compounds read low 0.997 | S. cerevisiae deletion strains, locus YIL066C, strain RNR3, active compounds read low 1 | S. cerevisiae deletion strains, locus YIL073C, strain SPO22, active compounds read low 0.958 | S. cerevisiae deletion strains, locus YIL125W, strain kgd1, active compounds read low 1.01 | S. cerevisiae deletion strains, locus YIR030C, strain dcg1, active compounds read low 0.998 | S. cerevisiae deletion strains, locus YJL095W, strain BCK1, active compounds read low 1 | S. cerevisiae deletion strains, locus YJL134W, strain LCB3, active compounds read low 1.01 | S. cerevisiae deletion strains, locus YJL168C, strain set2, active compounds read low 0.993 | S. cerevisiae deletion strains, locus YJL187C, strain SWE1 (second series), active compounds read low 1.02 | S. cerevisiae deletion strains, locus YJR043C, strain POL32, active compounds read low 0.987 | S. cerevisiae deletion strains, locus YJR075W, strain HOC1, active compounds read low 1.02 | S. cerevisiae deletion strains, locus YKL009W, strain mrt4, active compounds read low 0.994 | S. cerevisiae deletion strains, locus YKL068W, active compounds read low 0.994 | S. cerevisiae deletion strains, locus YKL085W, strain MDH1 (second series), active compounds read low 0.997 | S. cerevisiae deletion strains, locus YKL085W, strain MDH1, active compounds read low 0.997 | S. cerevisiae deletion strains, locus YKL190W, strain CNB1, active compounds read low 1.01 | S. cerevisiae deletion strains, locus YKR001C, strain vps1, active compounds read low 0.997 | S. cerevisiae deletion strains, locus YLR039C, strain RIC1, active compounds read low 1.01 | S. cerevisiae deletion strains, locus YLR058C, strain SHM2, active compounds read low 1.01 | S. cerevisiae deletion strains, locus YLR102C, strain apc9, active compounds read low 1 | S. cerevisiae deletion strains, locus YLR262C, strain YPT6, active compounds read low 0.979 | S. cerevisiae deletion strains, locus YLR268W, strain sec22, active compounds read low 0.984 | S. cerevisiae deletion strains, locus YLR330W, strain CHS5, active compounds read low 1.01 | S. cerevisiae deletion strains, locus YLR342W, strain FKS1 (second series), active compounds read low 0.978 | S. cerevisiae deletion strains, locus YLR371W, strain rom2, active compounds read low 1 | S. cerevisiae deletion strains, locus YLR418C, strain cdc73, active compounds read low 0.995 | S. cerevisiae deletion strains, locus YML016C, strain PPZ1, active compounds read low 1.01 | S. cerevisiae deletion strains, locus YML032C, strain rad52, active compounds read low 0.972 | S. cerevisiae deletion strains, locus YML124C, strain tub3, active compounds read low 0.996 | S. cerevisiae deletion strains, locus YMR078C, strain ctf18, active compounds read low 0.989 | S. cerevisiae deletion strains, locus YMR223W, strain ubp8, active compounds read low 0.976 | S. cerevisiae deletion strains, locus YMR263W, strain SAP30, active compounds read low 1.03 | S. cerevisiae deletion strains, locus YMR307W, strain GAS1, active compounds read low 1.04 | S. cerevisiae deletion strains, locus YNL067W, strain RPL9B, active compounds read low 1.02 | S. cerevisiae deletion strains, locus YNL128W, strain TEP1, active compounds read low 1.03 | S. cerevisiae deletion strains, locus YNL153C, strain GIM3, active compounds read low 1.03 | S. cerevisiae deletion strains, locus YNL233W, strain BNI4, active compounds read low 1.04 | S. cerevisiae deletion strains, locus YNL250W, strain rad50, active compounds read low 0.992 | S. cerevisiae deletion strains, locus YNL271C, strain bni1, active compounds read low 0.998 | S. cerevisiae deletion strains, locus YNL298W, strain CLA4, active compounds read low 1.01 | S. cerevisiae deletion strains, locus YNL307C, strain MCK1, active compounds read low 0.983 | S. cerevisiae deletion strains, locus YNL322C, strain KRE1, active compounds read low 1.01 | S. cerevisiae deletion strains, locus YNR052C, strain pop2, active compounds read low 0.978 | S. cerevisiae deletion strains, locus YOL006C, strain TOP1, active compounds read low 1.01 | S. cerevisiae deletion strains, locus YOL012C, strain htz1 0.999 | S. cerevisiae deletion strains, locus YOL147C, strain pex11, active compounds read low 0.996 | S. cerevisiae deletion strains, locus YOR061W, strain CKA2, active compounds read low 1.01 | S. cerevisiae deletion strains, locus YOR069W, strain VPS5, active compounds read low 1.01 | S. cerevisiae deletion strains, locus YOR136W, strain idh2, active compounds read low 0.99 | S. cerevisiae deletion strains, locus YOR144C, strain elg1, active compounds read low 0.997 | S. cerevisiae deletion strains, locus YOR184W, strain ser1, active compounds read low 0.966 | S. cerevisiae deletion strains, locus YOR316C, strain cot1, active compounds read low 0.997 | S. cerevisiae deletion strains, locus YPL055C, strain LGE1, active compounds read low 1.06 | S. cerevisiae deletion strains, locus YPL241C, strain CIN2, active compounds read low 1.01 | S. cerevisiae deletion strains, locus YPR119W, strain clb2, active compounds read low 0.999 | S. cerevisiae deletion strains, locus YPR141C, strain kar3, active compounds read low 0.987 | S. cerevisiae deletion strains, locus YPR163C, strain tif3, active compounds read low 1 | S. cerevisiae deletion strains, locus YPR167C, strain met16, active compounds read low 0.99 | S. cerevisiae deletion strains, strain wtn01, active compounds read low 1.02 | S. cerevisiae strains, strain wild type, active compounds read low 1.01
